Screening results from PubChem BioAssay.
BH1578 lux ind: inducers of Vibrio cholerae quorum light production without autoinducers, primary screen, BH1578 luxS cqsA deficient, single point. V. cholerae BH1578 lux reporter, luminescence, 6 h. activation, % at 18.7 µM. 350,000 tested, 0.16% active. AID 588436, 2011; in the data active = activation mostly above about 9.7%, no sharp cut-off
GDH-TPI counter-1: GDH-TPI coupling enzyme inhibitors, primary screen, artefact control for M. tuberculosis FBA inhibitor project, biochemical, absorbance, full deck; 360,000 tested, 1.2% active; inhibition, % at 4.8 µM; GDH-TPI coupled enzyme counterscreen, NADH absorbance; in the data active = inhibition above about 30%;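 also: 0% = DMSO wells and 100% = wells lacking the enzyme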
FBA Mtb inh: Mtb FBA enzyme inhibitors, primary screen, biochemical, fluorescence, strain H37Rv; 360,000 tested, 2.3% active; Fructose-bisphosphate aldolase (Mycobacterium tuberculosis (strain ATCC 25618 / H37Rv)), …; purified M. tuberculosis FBA, fluorescence read-out; inhibition, % at 1 µM;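 also: 0% = vehicle and 100% = reference inhibitor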
Target sequence (P9WQA3 whole entry, looked up): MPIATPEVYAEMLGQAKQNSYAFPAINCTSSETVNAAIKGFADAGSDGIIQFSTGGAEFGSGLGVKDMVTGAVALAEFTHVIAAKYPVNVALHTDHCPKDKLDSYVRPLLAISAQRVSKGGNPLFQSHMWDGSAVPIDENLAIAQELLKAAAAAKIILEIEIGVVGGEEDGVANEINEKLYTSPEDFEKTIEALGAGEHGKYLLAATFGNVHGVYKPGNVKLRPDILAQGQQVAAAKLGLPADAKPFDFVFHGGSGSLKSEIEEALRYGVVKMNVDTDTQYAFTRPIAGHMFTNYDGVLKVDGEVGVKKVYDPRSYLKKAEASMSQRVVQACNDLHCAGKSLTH
CCHF vOTU inh: CCHFV vOTU protease inhibitors, primary screen, biochemical, Pep-AMC substrate, fluorescence; 370,000 tested, 0.55% active; Crimean-Congo hemorrhagic fever virus L polyprotein viral ovarian tumor (vOTU) protease …; inhibition, % at 11.5 µM; in the data active = inhibition above about 30%; also: 0% = vehicle wells with enzyme and 100% = no enzyme wells
Mtb FBA inh conf: M. tuberculosis aldolase blockers, biochemical, fluorescence, strain H37Rv, confirmation; purified M. tuberculosis FBA, fluorescence read-out; shares compounds with FBA Mtb inh; inhibition, % at 1 µM; 5,600 tested, 78% active;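 also: 0% = vehicle wells and 100% = reference inhibitor wells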
GDH-TPI counter-2: GDH-TPI coupling enzyme inhibitors, artefact control for M. tuberculosis FBA inhibitor project, biochemical, fluorescence, high throughput. shares compounds with FBA Mtb inh. GDH-TPI coupled enzyme counterscreen. inhibition, % at 1 µM. 5,600 tested, 81% active. AID 652141, 2013; in the data active = inhibition above about 10%
The depositor's hits bear a star. This is a sample that favours compounds with a hit; in the whole collection about 3.9% have one here. Rule as the data show it, unless noted: active = inhibition above about 27%; inactive = the rest.

For CC(OC(=O)c1ccccn1)C(=O)Nc1nc(-c2ccc(F)c(F)c2)cs1 (stereo not given) the results were BH1578 lux ind inactive, GDH-TPI counter-1 10.8, FBA Mtb inh 4.2 and CCHF vOTU inh 11.3.
Screening Cc1ccc(C2(C)NC(=O)N(CC(=O)NCCN3C(=O)S/C(=C\c4cccnc4)C3=O)C2=O)cc1 (stereo not given) returned BH1578 lux ind -0.3, GDH-TPI counter-1 18.4, FBA Mtb inh 3.2 and CCHF vOTU inh -2.7.
CC[C@@H]1C=C(C(=O)O)[C@H](c2ccc(Cl)c(Cl)c2)N1S(=O)(=O)c1ccc(C)cc1 was read as BH1578 lux ind -0.1, GDH-TPI counter-1 9.4, FBA Mtb inh -3.6 and CCHF vOTU inh 10.3.
`Cc1ccc(-c2nc3ccccc3[nH]2)s1` gave BH1578 lux ind inactive, GDH-TPI counter-1 30.0, FBA Mtb inh 57.6*, CCHF vOTU inh -49.2, Mtb FBA inh conf 68.3* and GDH-TPI counter-2 62.9*.
For COc1cc(OC)cc(C(=O)N2CCN(c3ccc(N4CCOCC4)nn3)CC2)c1 the results were BH1578 lux ind inactive, GDH-TPI counter-1 12.0, FBA Mtb inh 28.0*, CCHF vOTU inh -58.4, Mtb FBA inh conf -2.9 and GDH-TPI counter-2 -7.9.
Screening O=C1CC(C(=O)Nc2ccc(Br)cc2)C2(CCCC2)O1 (stereo not given) returned CCHF vOTU inh -6.9.
`O=C(O)CCC(=O)N1N=C(c2ccccc2)CC1c1ccc(Br)cc1` (stereo not given) gave BH1578 lux ind inactive, GDH-TPI counter-1 8.6, FBA Mtb inh -0.9 and CCHF vOTU inh -9.6.
Screening Cc1ccc(CCNC(=O)Cn2ccc3cc(S(=O)(=O)N4CCCC4)ccc32)cc1 returned BH1578 lux ind -0.3, GDH-TPI counter-1 -7.9, FBA Mtb inh 83.9*, CCHF vOTU inh -0.5, Mtb FBA inh conf 44.5* and GDH-TPI counter-2 27.1*.
CCN(CC(=O)NCc1cccs1)C(=O)/C=C/c1cc(OC)ccc1OC was read as BH1578 lux ind -0.1, GDH-TPI counter-1 21.2, FBA Mtb inh 37.3*, CCHF vOTU inh -64.0, Mtb FBA inh conf 154.8* and GDH-TPI counter-2 115.4*.
`Cc1cc(N2CCOCC2)nc2ccc(NC(=O)CCC(=O)N3CCN(c4cccc(C(F)(F)F)c4)CC3)cc12` gave BH1578 lux ind inactive, GDH-TPI counter-1 11.2, FBA Mtb inh 35.0*, CCHF vOTU inh -6.9, Mtb FBA inh conf 54.4* and GDH-TPI counter-2 40.4*.
`Cc1cc(C)nc(Sc2ncnc3sc4c(c23)CCC4)n1` gave BH1578 lux ind inactive, GDH-TPI counter-1 4.6, FBA Mtb inh 48.5*, CCHF vOTU inh -21.2, Mtb FBA inh conf 1.8 and GDH-TPI counter-2 1.3.
For Cc1[nH]c(=S)c(C#N)c(-c2ccco2)c1C(=O)N(C)C the results were BH1578 lux ind -0.2, GDH-TPI counter-1 2.7, FBA Mtb inh -1.4 and CCHF vOTU inh 6.3.
For O=S(=O)(c1cccs1)N1CN(Cc2ccccc2)c2nc3ccccc3nc21 the results were BH1578 lux ind inactive, GDH-TPI counter-1 35.6*, FBA Mtb inh 32.4*, CCHF vOTU inh -7.7, Mtb FBA inh conf 39.8* and GDH-TPI counter-2 27.1*.
Screening CCOC(=O)/C=C1\SCC(=O)N1Cc1nnc(-c2ccccc2Br)o1 returned BH1578 lux ind 0.4, GDH-TPI counter-1 1.3, FBA Mtb inh 0.9 and CCHF vOTU inh 11.4.
Screening CC(C)c1cc(N2CCN(C(=O)c3ccco3)CC2)n2c(nc3ccccc32)c1C#N returned BH1578 lux ind -0.1, GDH-TPI counter-1 10.3, FBA Mtb inh 17.9 and CCHF vOTU inh -19.3.
For CCN(C(=O)COC(=O)c1ccc(Cl)cc1N)C1CCCCC1 the results were BH1578 lux ind 0.6, GDH-TPI counter-1 17.1, FBA Mtb inh 30.6*, CCHF vOTU inh -35.5, Mtb FBA inh conf 93.2* and GDH-TPI counter-2 86.6*.
`COc1ccc(-c2cc(C(=O)OCc3ccccn3)c3ccccc3n2)cc1` gave BH1578 lux ind -0.3, GDH-TPI counter-1 0.7, FBA Mtb inh 43.5*, CCHF vOTU inh -34.0, Mtb FBA inh conf 107.3* and GDH-TPI counter-2 86.0*.
For O=C(c1cccnc1)N1CCC(Oc2ccc(C(=O)N3CCCC(O)C3)cc2)CC1 (stereo not given) the results were BH1578 lux ind -0.1, GDH-TPI counter-1 2.8, FBA Mtb inh 27.9*, CCHF vOTU inh 1.0, Mtb FBA inh conf 57.6* and GDH-TPI counter-2 30.4*.
Screening CCOC(=O)c1cnc2scnn2c1=O returned BH1578 lux ind -0.7, GDH-TPI counter-1 9.2, FBA Mtb inh 5.7 and CCHF vOTU inh -19.3.
For Cc1[nH]c(=S)n(CC2CCCO2)c1C (stereo not given) the results were BH1578 lux ind -0.3, GDH-TPI counter-1 -7.3, FBA Mtb inh -3.4 and CCHF vOTU inh -2.2.
Screening CCOC(=O)c1sc2nc(C)nc(NCc3ccccc3)c2c1C returned BH1578 lux ind -0.5, GDH-TPI counter-1 6.7, FBA Mtb inh 53.5*, CCHF vOTU inh -7.5, Mtb FBA inh conf -4.3 and GDH-TPI counter-2 0.4.
CCN(CC)CCCN=Cc1c(O)n(-c2ccccc2C)c(=O)c2ccccc12 was read as BH1578 lux ind -0.7, GDH-TPI counter-1 7.9, FBA Mtb inh 9.0 and CCHF vOTU inh -14.6.
`Cc1nc2ccc(NC(=O)N3CCOCC3)cc2nc1C` gave BH1578 lux ind inactive, GDH-TPI counter-1 8.9, FBA Mtb inh 42.6*, CCHF vOTU inh -75.4, Mtb FBA inh conf active and GDH-TPI counter-2 147.3*.
O=C(O)c1ccc(/C=N\Nc2ccc(S(=O)(=O)N3CCOCC3)cc2[N+](=O)[O-])cc1 was read as BH1578 lux ind inactive, GDH-TPI counter-1 0.5, FBA Mtb inh 3.7 and CCHF vOTU inh 9.5.
Screening O=C(NC1CCCCCC1)C1CCCN1S(=O)(=O)c1cccc2cccnc12 (stereo not given) returned BH1578 lux ind -0.4, GDH-TPI counter-1 6.2, FBA Mtb inh -0.1 and CCHF vOTU inh 5.9.
For COC(=O)C1CN(Cc2ccccc2)CCS(=O)(=O)N1Cc1ccc(Cl)cc1 (stereo not given) the results were CCHF vOTU inh -2.2.
Screening COc1cc(/C=C/C(=O)OCC(=O)N2CCC(C)CC2)ccc1O returned BH1578 lux ind -1.8, GDH-TPI counter-1 28.8, FBA Mtb inh 4.2 and CCHF vOTU inh 1.0.
`CCCCCCN1C[C@H](n2cc(COC(=O)c3ccccc3)nn2)[C@@H](O)C[C@@H]1c1ccc(OC)cc1` gave BH1578 lux ind -0.4, GDH-TPI counter-1 11.3, FBA Mtb inh -0.2 and CCHF vOTU inh 9.7.
